This is an account of results in PubChem BioAssay AID504465 (National Center for Advancing Translational Sciences (NCATS), 2011).

The structures appear in SMILES notation. In all, about 2,100 compounds went through this assay and about 210 (10%) were called active. Another 53% or so got no clear call; they are omitted. Calls come from the whole dose curve; as a rule, active = well fitted inhibition curve with a large enough effect; inconclusive = small, poorly fitted or top-dose-only effect, or effect the other way; inactive = no such curve, though single readings can be large or run the other way. This is one part of the list. A call without a number means that no potency is given here.
Potency is the fitted concentration of half-maximal effect.

This test can be described thus: IN Cell qHTS Assay for Inhibitors of the mTORC1 Signaling Pathway in MEF (Tsc2-/-, p53-/-) Cells: Sytravon. Note: nearly all actives have a fitted effect of over 60% in size. To be noted: phospho-rpS6 immunofluorescence, 24 h; series mostly up to 38.3 µM. Summed up:
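Tsc2-/-, p53-/- MEFs (empty-vector) treated with compound 24 h at 37 degree Celsius, then fixed and stained for phospho-rpS6 Ser235/236 (Alexa-488) plus Hoechst. Reported as % positive cells, thresholds set against 7.5 nM rapamycin and DMSO wells.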
As for `COc1ccc(-c2nc(SCC(=O)Nc3c(C)cc(C)cc3C)n[nH]2)cc1`, the Potency entry was “inactive”.
In the case of `COc1cc2c(cc1OC)n(CC(=O)c1ccc(F)cc1)c(=O)n1nc(CCn3nc(C)cc3C)nc21` it was “inactive”; in that of `Cc1ccc(NC(=O)c2nc(S(=O)(=O)Cc3ccc(F)cc3)ncc2Cl)cc1C`, 1.65 µM (active).
In the case of `CCCN(Cc1cccs1)C(=O)Nc1ccccc1C`, the Potency result was “inactive”.
As to `Cc1cccc(-n2cnc3cc(C(=O)NC4CCCCCC4)ccc32)c1`, the Potency result was “inactive”.
In the case of `CSc1cccc(NC(=O)Cn2cnc(S(=O)(=O)N3CCCC3)c2)c1` it was “inactive”; in that of `CCOc1ccc(OCC)c(NS(=O)(=O)c2ccc(-c3coc(C)n3)cc2)c1`, “inactive”.
For `COc1ccccc1NC(=O)c1c(NCc2ccc(C)o2)sc2c1CCCCC2`, the Potency entry is “inactive”.
Turning to `O=C(Nc1ccc(C(F)(F)F)cc1)c1cc(S(=O)(=O)NC2CCCCCC2)ccc1F`, the Potency entry was “inactive”.
In the case of `CCCCN(CCCC)CCCNC(=O)c1cc(-c2ccc(Cl)s2)nc2ccccc12` it was “inactive”; in that of `CC(C)CCN(C(=O)Nc1ccc(Cl)c(Cl)c1)C1CCN(C(C)C)CC1`, “inactive”.
As to `O=C(Nc1ccc(F)c(Cl)c1)c1cc(S(=O)(=O)N2CCCc3ccccc32)ccc1F`, the Potency result was “inactive”.
With `CCOc1ccc(OCC)c(NC(=O)C(NS(=O)(=O)c2cccs2)c2ccccc2)c1` (stereo not given), the Potency entry was “inactive”.
With `COc1ccc(-c2ccc(CCC(=O)O)n2-c2cc(Cl)ccc2O)cc1`, the Potency entry was “inactive”.
On to `Cc1ccccc1Oc1nc2ccccn2c(=O)c1/C=C(\C#N)c1nc2ccccc2[nH]1`, for which the Potency entry was “inactive”.
For `CSc1ccc(CCNC(=O)C(C)n2nc(C)c3sc4ccccc4c3c2=O)cc1` (stereo not given), the Potency is 1.17 µM (active).
Under `O=C(CSc1nc(-c2ccccc2)[nH]c1-c1ccccc1)Nc1ccc2c(c1)OCO2` stands “inactive”; under `O=C(C1CCC(CNS(=O)(=O)c2ccc(Br)s2)CC1)N1CCN(c2ccccc2)CC1` (stereo not given), “inactive”; under `COc1ccc(S(=O)(=O)NC2(C(F)(F)F)NC(=O)N(CCc3ccc(OC)c(OC)c3)C2=O)cc1` (stereo not given), “inactive”.
As to `CC1CCN(C(=O)CN2c3ccc(C(C)C)cc3-c3ccccc3S2(=O)=O)CC1`, the Potency entry is “inactive”.
For `Cc1ccc(-c2nc3ncccc3o2)cc1NC(=O)COc1ccc(C(C)C)cc1`, the Potency result was “inactive”.
With `CCOc1ccc(Nc2nc(-c3cccc(Cl)c3)c3c(n2)-c2ccccc2OC3)cc1`, the Potency was 2.07 µM (active).
Under `Cc1cccc(CN2C(=O)c3ccccc3Sc3ccc(C(=O)NC4CCCCC4)cc32)c1` stands “inactive”.
Consider `Cc1cccc(CN2CCC(CNc3ncnc4onc(-c5ccc(Cl)cc5)c34)CC2)c1`, for which the Potency is 7.36 µM (active).
In the case of `CCOCc1cc(CN2CCN(c3cccc(C(F)(F)F)c3)CC2)c(O)c2ncccc12` it was “inactive”; in that of `COc1ccc(CNc2oc(/C=C/c3cccc(OC)c3)nc2C#N)cc1`, “inactive”.
On to `CCOc1ccc(C2CC(=O)c3c([nH]c(C(=O)OCc4ccccc4)c3C)C2)cc1` (stereo not given), for which the Potency was 16.5 µM (active).
As for `Cc1oc2ccc(O)c(CN3CCC(C)CC3)c2c1C(=O)Nc1ccccc1`, the Potency was 5.21 µM (active).
Take `Cc1ccc(CN2CCCn3nc(C(=O)NCc4ccccc4Cl)cc3C2=O)cc1`: the Potency result was “inactive”.
For `Cc1ccc(/C=C(\C#N)C(=O)Nc2ccc(Br)cc2)o1`, the Potency result was “inactive”.
As to `CC(=O)Nc1cccc(NC(=O)C(=O)NCCc2sc(-c3ccccc3)nc2C)c1`, the Potency is 2.33 µM (active).
For `O=C(NCCSc1c(-c2ccc(F)cc2)[nH]c2ccccc12)c1ccc(S(=O)(=O)N2CCOCC2)cc1`, the Potency result was “inactive”.
Under `COc1cccc(NC(=O)Nc2ccc3nc(N4CCN(C)CC4)cc(C)c3c2)c1` stands “inactive”; under `CCc1cnc2c(c1SCC(=O)NCc1ccccc1)c(=O)n(C)c(=O)n2C`, “inactive”.
In the case of `O=C1Nc2ccccc2Oc2cc(Oc3ccccc3)ccc21`, the Potency result was “inactive”.
For `CCOC(=O)C1CCCN(C(=O)Cn2c(=O)cc(C)c3c(C)nn(C)c32)C1` (stereo not given), the Potency result is “inactive”.
Take `CCCN1C(=O)c2[nH]nc(-c3ccccc3O)c2C1c1cccc(OCc2ccccc2)c1` (stereo not given): the Potency result was “inactive”.
In the case of `CSc1ccc(CCNC(=O)CCn2c(=O)c3cccn3c3ccc(F)cc32)cc1` it was “inactive”.
With `Cc1nc2nncn2c(NCc2ccc(Cl)cc2)c1C`, the Potency entry is “inactive”.
Take `COc1ccccc1CNC(=O)CCCn1c(=O)c2ccccc2n(Cc2ccc(F)cc2)c1=O`: the Potency entry is “inactive”.
Consider `COc1ccc(-c2cc(NCc3ccc(C)cc3)n3cnnc3n2)cc1`, for which the Potency entry is “inactive”.
Take `CCCCN1C(=O)C(O)(CC(=O)c2ccc(CC)cc2)c2cc(Br)ccc21` (stereo not given): the Potency was 18.5 µM (active).
In the case of `Cc1ccc(NC(=O)c2cc(S(=O)(=O)NC3CCCCC3)ccc2F)cc1Cl`, the Potency entry was “inactive”.
With `COc1ccc(Nc2nc(Nc3ccc(OC)cc3OC)nc(N3CCOCC3)n2)c(OC)c1`, the Potency is 1.31 µM (active).
In the case of `O=C(COc1ccc2oc3c(c2c1)CCCC3)Nc1cccc(Br)c1` it was “inactive”; in that of `CCOC(=O)CN1C(=O)C(O)(CC(=O)c2cc(OC)ccc2OC)c2ccccc21` (stereo not given), “inactive”.
As to `CC(C)Cc1cc(C(=O)NCc2ccc(Cl)cc2)no1`, the Potency result is “inactive”.
Turning to `CCOc1ccc(Nc2nc(Nc3ccc(OCC)cc3)nc(N3CCOCC3)n2)cc1`, the Potency is 0.826 µM (active).
In the case of `COc1ccc(-c2ccc3c(N)c(C(=O)Nc4cccc(C)c4)sc3n2)cc1`, the Potency is 13.1 µM (active).
For `CCCCOC(=O)c1ccc(NC(=O)Cc2coc3ccc(C(C)C)cc23)cc1`, the Potency result was “inactive”.
For `CCCCN(C)CCCNC(=O)C1CCN(c2nc3ccc(CC)cc3s2)CC1`, the Potency was 5.21 µM (active).
Regarding `CC1=C(C(=O)Nc2ccccc2C)C(c2cccs2)n2nc(SCc3ccccc3)nc2N1` (stereo not given), the Potency entry is “inactive”.
As for `COc1ccc(C)cc1NC(=O)C(NS(=O)(=O)c1cccs1)c1ccccc1` (stereo not given), the Potency result is “inactive”.
In the case of `COc1ccc(Cl)cc1NC(=O)c1c(NCc2ccc(C)o2)sc2c1CCC(C)C2` (stereo not given), the Potency entry is “inactive”.
In the case of `Cc1ccc(NC(=O)C(Cc2c[nH]c3ccccc23)NC(=O)OC(C)(C)C)c(C)c1` (stereo not given) it was “inactive”; in that of `Cc1ccc(-c2nc(S(=O)(=O)c3ccc(C)cc3)c(N3CCN(c4ccccc4)CC3)o2)cc1`, “inactive”.
For `COc1ccc(CC(=O)Nc2sc3c(c2C(=O)Nc2cccc(C)c2)CCCCC3)cc1`, the Potency is 11.7 µM (active).
With `COc1cc(C(=O)CC2(O)C(=O)N(Cc3ccccc3Cl)c3ccccc32)cc(OC)c1OC` (stereo not given), the Potency was 0.147 µM (active).
On to `O=C(CCCn1ccc2cc(S(=O)(=O)N3CCCC3)ccc21)NCc1ccc(Cl)cc1`, for which the Potency entry was “inactive”.
Regarding `CCC1CCCCN1CCCNC(=O)c1ccc2c(c1)N(Cc1cccc(Cl)c1)C(=O)c1ccccc1S2(=O)=O` (stereo not given), the Potency result is “inactive”.
Consider `Clc1ccc(-n2ncc3c(NC4CCCC4)ncnc32)cc1`, for which the Potency result was “inactive”.
Turning to `COc1ccc(NC(=O)c2c(C)oc3ccc(O)c(CN4CCCCCC4)c23)cc1`, the Potency result is “inactive”.
Consider `Cc1ccccc1Cn1cc(NC(=O)c2cc(-c3ccc(Cl)cc3)on2)cn1`, for which the Potency result was “inactive”.
In the case of `Cc1n[nH]c(C)c1S(=O)(=O)N(CC(=O)Nc1ccc(C(F)(F)F)cc1)c1ccc(C(C)C)cc1` it was “inactive”; in that of `Cc1ccc(-c2nc3ccc(Cl)cn3c2Nc2ccccc2C)s1`, “inactive”.
As for `O=C(Nc1ccc(Br)cc1)c1cc(S(=O)(=O)NC2CCCC2)ccc1F`, the Potency result was “inactive”.
With `Cc1c(C(=O)N2CCC(C)CC2)c(S(=O)(=O)N(Cc2ccccc2)C(C)(C)C)c(C)n1C`, the Potency entry was “inactive”.
In the case of `CCC(C)NC(=O)c1cc(Sc2cccc(Cl)c2)nc2ccccc12` (stereo not given) it was “inactive”; in that of `CN(C)S(=O)(=O)c1ccc(C(=O)Nc2ccc(-n3nncc3-c3ccccc3)cc2)cc1`, “inactive”; in that of `COc1cccc(-c2nc3c(c(SCC(=O)Nc4cccc(C)c4C)n2)Cc2c(CO)cnc(C)c2O3)c1`, “inactive”.
As to `CCCCC(=O)OC1=C(C(=O)c2ccccc2)N(CCC)S(=O)(=O)c2ccccc21`, the Potency result was “inactive”.
Turning to `CC(C)S(=O)(=O)c1oc(-c2cccs2)nc1S(=O)(=O)c1ccc(F)cc1`, the Potency is 0.927 µM (active).
On to `COc1ccc(NC(=O)c2ccc3c(c2)c(C)c(C)n3Cc2ccc(F)cc2)cc1`, for which the Potency is 10.4 µM (active).
For `CCOC(=O)c1ccc(N2C(=O)c3n[nH]c(-c4cccs4)c3C2c2cccc(F)c2)cc1` (stereo not given), the Potency is 13.1 µM (active).
Take `COc1ccc(/C=C/c2nc(C#N)c(NC3CCCCC3)o2)cc1OC`: the Potency result is “inactive”.
In the case of `CCOC(=O)c1c(NC(=O)c2ccc(S(=O)(=O)N3CCCC(C)C3)cc2)sc2c1CC(C)(C)NC2(C)C` (stereo not given) it was “inactive”; in that of `CC(C)c1ccc(NC(=O)c2ccc(F)c(S(=O)(=O)N3CCN(c4ccccc4F)CC3)c2)cc1`, “inactive”; in that of `COc1ccc(C(=O)N2CCc3cc(OC)c(OC)cc3C2COc2ccc3c(C)cc(=O)oc3c2)c(OC)c1` (stereo not given), “inactive”.
`O=c1oc2ccccc2cc1-c1cn2cc(Cc3ccccc3F)sc2n1`: the Potency entry is “inactive”.
For `O=C1C(Nc2ccccc2)=CC(c2ccc(Br)cc2)N1c1ccccc1` (stereo not given), the Potency entry was “inactive”.
Consider `COc1ccc(/C=C/C(=O)Nc2ccc3nc4c(c(Nc5ccccc5OC)c3c2)CCCC4)cc1`, for which the Potency was 2.07 µM (active).
With `CCCCN1C(=O)C(O)(c2c(C)[nH]c3ccccc23)c2cc(Br)ccc21` (stereo not given), the Potency entry is “inactive”.
Under `Cc1ccc(NC(=O)/C=C\C(=O)N(c2ccc(C(C)C)cc2)C(C(=O)NCc2ccco2)c2ccc(F)cc2)cc1` (stereo not given) stands “inactive”; under `CC(=O)N1CCOc2cc(S(=O)(=O)Nc3c(C)cccc3C(C)C)c(Cl)cc21`, “inactive”.
Take `COc1ccc(Cn2c(C(=O)O)c(CNCCc3cccs3)c3ccc(OC)cc32)cc1`: the Potency result is “inactive”.
Under `CCc1nnc(NC(=O)c2nc(S(=O)(=O)Cc3ccc(C)cc3)ncc2Cl)s1` stands 20.7 µM (active); under `Cc1ccc(C)c(CN2C(=O)c3ccccc3S(=O)(=O)c3ccc(C(=O)NCCCN4CCCC(C)C4)cc32)c1` (stereo not given), 5.21 µM (active).
In the case of `Cc1ccc(C)c(N2CCN(C(=O)C3CCN(c4nc5ccc(C)cc5[nH]4)CC3)CC2)c1` it was “inactive”; in that of `CCC(C(=O)Nc1cc(-c2nc3cccnc3s2)ccc1C)c1ccccc1` (stereo not given), “inactive”; in that of `Cc1ccc(CN2C(=O)C(O)(c3c(C)[nH]c4ccccc34)c3ccccc32)cc1` (stereo not given), “inactive”.
Take `CN(C)c1ccc(/C=C(\C#N)c2nc(-c3ccc(Cl)c(Cl)c3)cs2)cc1`: the Potency entry was “inactive”.
In the case of `CCOC(=O)N1CCc2c(sc3c2C(=O)NC(c2ccc(C(=O)OC)cc2)N3)C1` (stereo not given), the Potency entry is “inactive”.
As for `CCOc1ccc(NC(=O)Cn2c(=O)cc(C)c3c(C)nn(C)c32)cc1`, the Potency entry was “inactive”.
In the case of `COc1cc(S(=O)(=O)NCCc2c(C)[nH]c3ccccc23)c(C)cc1C` it was “inactive”; in that of `Cc1ccc(-n2c(SCC(=O)Nc3cccc(Cl)c3)nc3n[nH]c(C)c3c2=N)cc1`, “inactive”.
